PLK1 PBD block: inhibitors of human PLK1 polo-box domain binding | P53350 | Plk1 PBD binding of FITC phosphopeptide, fluorescence polarization | Potency, µM, for the others: max response, negative = inhibition, usual class: inhibitors | 2.8% of 360,000 active; further: series mostly up to about 57 µM; on the % scale 0 is the no-effect control and ±100 the full control effect; nearly all actives have a fitted effect of over 65% in size
ALOX12 inh: ALOX12 (human) lipoxygenase inhibition | purified 12hLO, xylenol orange hydroperoxide absorbance | Potency, µM (doses to about 108 µM), without a hit: at the highest dose activity change, negative = inhibition, most hits filed as inhibitors | 1.1% of 580,000 active | AID 1671190; further: on the % scale 0 is the no-effect control and ±100 the full control effect
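Hydroperoxide product was detected by ferrous iron/xylenol orange as the 573 to 405 nm absorbance ratio. Arachidonic acid at 40 uM (final) was turned over for 30 min at room temperature by 150 nM human 12hLO, pH 7.0 Hepes buffer, after 15 min compound preincubation.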
HP1b chromo inh: inhibitors of HP1-beta chromodomain binding to methylated histone tails; AID 540317; 0.56% of 390,000 active; AlphaScreen HP1-beta / biotin-H3K9me3 peptide binding; Potency, µM (doses to about 114 µM), inactives show top-dose activity change, negative = inhibition, usual class: inhibitors; P83916; further: nearly all actives have a fitted effect of over 70% in size
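Compound inhibition of the preformed complex between 50 nM HP1-beta and 50 nM biotinylated H3K9me3 peptide was read by AlphaScreen. Buffer was PBS pH 7.4 with 0.01% Tween-20. Incubations ran 30 min at room temperature, with 10 ug/mL donor/acceptor beads.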
G9a inh: blocks human histone lysine methyltransferase G9a | Q96KQ7 | G9a H3K9 monomethylation, AlphaScreen, 2 h | Potency, µM (series often up to 102 µM), for the others: at the top dose activity, negative = inhibition, hits mostly inhibitors | 8.8% of 350,000 active; further: on the % scale 0 is the no-effect control and ±100 the full control effect; nearly all actives have a fitted effect of over 75% in size
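G9a (20 nM) preincubated 15 min RT with compounds, then 500 nM biotinylated H3K9 peptide and 20 uM SAM added; 2 h RT reaction. Monomethyl-H3K9 product detected by AlphaScreen with anti-H3K9me1 antibody, streptavidin donor and anti-rabbit IgG acceptor beads.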
BAZ2B inh: blocks human BAZ2B; Q9UIF8; AlphaScreen BAZ2B-H3K14Ac peptide displacement; Potency, µM (series often up to 114 µM), without a hit: at the top dose activity change, negative = inhibition, most hits filed as inhibitors; 4.4% of 360,000 active; AID 504333; further: on the % scale 0 is the no-effect control and ±100 the full control effect; nearly all actives have a fitted effect of over 60% in size
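AlphaScreen displacement of biotin-H3(5-23)K14Ac peptide (50 nM final) from BAZ2B (50 nM final) in PBS pH 7.4, 0.01% Tween-20; complex preformed 30 min RT, then compounds (top 110 uM) 30 min RT, beads 20 min dark.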
JMJD2A Tudor inh: blocks the human JMJD2A Tudor domain | O75164 | AlphaScreen JMJD2A-Tudor / H3K4me3 peptide binding | Potency, µM (highest dose often 114 µM), for inactives: at the highest dose activity change, negative = inhibition, most hits filed as inhibitors | 4.4% of 390,000 active | AID 504339; further: on the % scale 0 is the no-effect control and ±100 the full control effect; nearly all actives have a fitted effect of over 50% in size
Starred values were filed as active, the others as inactive; ? = inconclusive; nt = not tested or not shown; [ ] = dose if it differs, or a comment. In the library only some 9% were active in any assay of this set; here they are far more common. The call rests on the fitted dose curve; in most records, active means well fitted curve in the direction sought with a large enough effect; inconclusive means small, poorly fitted or top-dose-only effect, or another doubt; inactive means no such curve, though single readings can be large; an effect the other way counts as inactive or inconclusive. Potency means the concentration at half of the fitted maximal effect.

SMILES | PLK1 PBD block | ALOX12 inh | HP1b chromo inh | G9a inh | BAZ2B inh | JMJD2A Tudor inh
COc1cc2c(cc1OC)-c1cc(Nc3ccc(N(C)C)cc3)nc(=O)n1CC2 | -15.5% | ? | -35.7% | 14.1µM* | ? | ?
Cc1ccccc1NC(=O)c1c(NC(=O)c2ccncc2)sc2c1CCC(C(C)(C)C)C2 (configuration not stated) | nt | ? | 17.7% | 17.8µM* | -14.8% | ?
Cc1cc(C)c(NS(=O)(=O)c2ccc3c(c2)CC(C)N3C(=O)C2CCC2)c(C)c1 (configuration not stated) | nt | -14.8% | 21.0% | -7.9%[59 µM] | -4.4% | -8.6%
CCCN(Cc1cc2cc(C)ccc2[nH]c1=O)C(=O)c1ccccn1 | 18.9µM* | -1.0% | -0.3% | 0.2% | -14.4% | -19.1%[11.4 µM]
COc1ccc(C(CC(=O)N2CCCCC2)c2c(OC)cc(OC)c3c(-c4ccccc4)cc(=O)oc23)cc1 (configuration not stated) | ? | 39.8µM* | -16.7% | -2.5%[12.7 µM] | 44.7µM* | 50.1µM*
COc1cc(C(=O)NCCSc2c(C)[nH]c3ccccc23)cc(OC)c1OC | nt | ? | 22.9% | -7.4%[59 µM] | -25.3% | ?
CCOC12NC(=O)CC(=O)N1C(c1ccccc1)=CS2 (configuration not stated) | -19.3% | -26.6% | 12.5% | 50.1µM* | -37.4% | -16.4%
COc1ccccc1Nc1cc(C)nc2c(C)ccc([N+](=O)[O-])c12 | 1.2% | -18.2% | 15.8µM* | 25.1µM* | 11.2µM* | 10µM*
Cc1cccc(N=C2NN=C(c3c(C)[nH]c4ccccc34)CS2)c1 | -18.6% | ? | -33.9% | ? | ? | 44.7µM*
CCCCn1c(=O)c(-[n+]2ccccc2)c([O-])c2ccccc21 | -5.2% | -0.9% | 48.8% | 8.91µM* | ? | -5.0%
CCOC(=O)C1=C(C)NC(=O)C1CC(=O)Nc1ccccc1 (configuration not stated) | nt | nt | nt | 3.55µM* | -9.8% | nt
Cc1ccc(-c2cc(C(=O)N3CCN(c4ccccc4O)CC3)c3ccccc3n2)cc1 | -4.3% | ? | -7.3% | 39.8µM* | -36.2% | ?
COc1[nH]c(/N=C/c2ccco2)c(C#N)c1C#N | nt | nt | 22.4µM* | nt | nt | 31.6µM*
O=C(CCCc1ccccc1)NCCN1CCOCC1 | -14.4% | -12.2% | 35.2% | 8.1% | 18.2% | -11.8%
COc1ccc(CN2C(=O)c3cccnc3C2=O)cc1S(=O)(=O)NCc1ccc(C)cc1 | -4.4% | 12.0% | 52.0% | -23.7% | 79.4µM* | -13.7%
CC1CN(S(=O)(=O)c2cccc(C(=O)OCCOc3ccccc3)c2)CC(C)O1 (configuration not stated) | 1.0% | 3.1% | 46.7% | 4.7%[12.7 µM] | 5.8% | 15.8%
CC1(C)Cc2nc3sc4c(NCCO)ncnc4c3cc2CS1 | -8.1% | 1.6% | 8.4% | nt | -20.0% | -30.2%
CC(C)n1c(SCc2ccccc2F)nc2c1c(=O)n(C)c(=O)n2C | -4.1% | 14.9%[57.4 µM] | 49.7% | ? | -4.3% | 10.0%
COc1cc(C=C2NC(=O)NC2=O)ccc1O | -9.2% | -2.2% | nt | nt | nt | nt
Cc1ccc(NC(=O)N/C=C/c2ccco2)c(C)c1 | -12.7% | ? | 1.5% | ? | -34.7% | ?
CC(=O)N1CCOc2ccc(S(=O)(=O)N3CCC(C(=O)Nc4cc(C)cc(C)c4)CC3)cc21 | 2.5% | 3.2% | 27.2% | 17.3% | -21.7% | -18.6%
Cc1ccc(S(=O)(=O)Nc2cnc3ccccc3c2)cc1 | 3.5% | ? | 42.7% | 4.5% | -0.5% | -17.0%
CC1CCCN(C/C=C/c2ccccc2[N+](=O)[O-])C1 (configuration not stated) | 4.8% | 0.9% | 11.3% | -44.4% | 2.7% | -20.4%
CC(=O)OCCNc1cc(Sc2nc3ccccc3[nH]2)c2nonc2c1[N+](=O)[O-] | 2.67µM* | ? | ? | 3.98µM* | ? | 56.2µM*
NC(=O)c1ccc(NC(=O)CCCc2nc(-c3ccccc3Cl)no2)cc1 | -6.8% | 0.0% | 19.4% | 50.1µM* | -11.0% | -3.7%
SMILES | PLK1 PBD block | ALOX12 inh | HP1b chromo inh | G9a inh | BAZ2B inh | JMJD2A Tudor inh
O=C(O)CCC(=O)C(=O)O | nt | ? | nt | 7.2%[59 µM] | nt | nt
COc1cccc2sc(N(CCN(C)C)C(=O)c3ccc4c(c3)CCCC4)nc12 | -7.4% | ? | -19.1% | ? | ? | ?
c1ccc2c(c1)[nH]c1c(C3=NCCC3)nccc12 | nt | 22.1% | nt | nt | nt | nt
NC(=O)c1sc(=S)n2c1[nH]c(=O)c1sccc12 | -16.6% | ? | -8.9% | 17.8µM* | -23.0% | ?
COc1cc(CNn2cnnc2)cc(Br)c1OCc1ccc(F)cc1 | nt | 37.8% | nt | nt | nt | nt
COC(=S)N/C(=N\S(=O)(=O)c1ccc(Cl)cc1)c1ccccc1 | 23.8µM* | ? | -15.3% | 25.1µM* | -21.1% | -26.4%
COC(=O)c1c(C)oc2ccc(N(C(=O)c3ccncc3)S(=O)(=O)c3ccc4ccccc4c3)cc12 | -1.6% | 9.1% | 7.6% | -42.4%[59 µM] | -26.6% | -31.2%
CCN(CC(=O)Nc1ccc(NC(C)=O)cc1)C(=O)/C=C/c1cccs1 | 0.2% | -23.2% | 37.1% | 4.4%[59 µM] | 0.7% | -6.4%
COc1cc(C)ccc1OCCCCN1CC(C)OC(C)C1 (configuration not stated) | -10.0% | ? | ? | 8.91µM* | 50.1µM* | 35.5µM*
CCCCS(=O)(=O)NC1CCc2nn(CC3CC3)c(=O)n2CC1 (configuration not stated) | nt | 5.6% | nt | nt | nt | nt
CCCOc1ccc(/C=C2\SC(=S)N(CC3CCCO3)C2=O)cc1 (configuration not stated) | -18.3% | -4.9% | ? | 3.55µM* | ? | ?
Cc1ccccc1C(=O)c1cccn1CC(=O)NCC1CCCO1 (configuration not stated) | -4.9% | -2.6% | 23.6% | 44.7µM* | 7.9% | -15.9%
C/C(=N\NS(=O)(=O)c1ccc(C)c([N+](=O)[O-])c1)c1ccc2c(c1)OCO2 | ? | -3.2% | 25.6% | 44.7µM* | -27.0% | -20.4%
O=C(/C=C/c1ccccc1)N/C(=C/c1ccccc1)C(=O)Nc1ccc(C(=O)O)cc1 | 26.7µM* | -9.5% | 7.9% | 1.7% | -6.0% | 50.1µM*
Cc1[nH]c2ccccc2c1C(C[N+](=O)[O-])c1cccc(O)c1 (configuration not stated) | 6.9% | -20.7% | 9.1% | ? | -38.0% | -30.1%
COc1cc2c(cc1OC)C(COc1ccc3c(C)cc(=O)oc3c1)N(C(=O)c1ccc(C)c(C)c1)CC2 (configuration not stated) | nt | -27.4% | 22.4% | 12.2%[59 µM] | 0.5% | 4.8%
CCc1cccc(NC(=O)CCS(=O)(=O)c2ccc3nc(C)sc3c2)c1 | nt | ? | 27.7% | 11.2µM* | -16.4% | -20.5%
CNC(=O)[C@H]1C[C@H](Oc2ccccc2)CN1S(=O)(=O)c1c(C)noc1C | nt | 28.9% | nt | nt | nt | nt
COc1ccc(-c2csc(NC(=O)c3cc(C)oc3C)n2)cc1OC | -13.4% | 18.2% | -20.9% | 50.1µM* | 35.5µM* | ?
C=CCNCCOCCOc1ccc(C)cc1[N+](=O)[O-] | -1.6% | ? | -20.3% | 22.4µM* | ? | 3.16µM*
N#Cc1ccccc1Cn1c(-c2cscn2)nc2ccccc21 | -1.1% | 0.0% | 31.7% | 8.6%[2.33 µM] | -1.3% | -17.1%
Cc1ccc(OCc2nc(C#N)c(N3CCCCC3)o2)cc1 | -7.0% | 180.4% | ? | 39.8µM* | 28.2µM* | ?
NC(=O)C1CCN(c2nc(-c3ccccc3)nc3c2oc2ccccc23)CC1 | -6.2% | ? | 55.5% | 17.0% | 1.9% | 2.2%

Screening data (PubChem)
